# This is a sample that favours compounds with a hit; in the whole collection about 1.2% have one here.
# BJeLR viability: BJeLR cell viability loss; BJeLR (HRASV12) viability, CellTiter-Glo ATP luminescence, 48 h; 300,000 compounds, 0.17% hits; AID 1554; inhibition, % (no concentration beside the values); in the data active = inhibition above about 50%
# MazEF act: MazEF (E. coli) toxin RNase activation; P0AE70; FAM/BHQ RNA-DNA oligo cleavage fluorescence, 5 h; activation, % at 20 µM; 350,000 compounds, 0.32% hits; in the data active = activation above about 50%
# Target sequence (P0AE70 whole entry, looked up): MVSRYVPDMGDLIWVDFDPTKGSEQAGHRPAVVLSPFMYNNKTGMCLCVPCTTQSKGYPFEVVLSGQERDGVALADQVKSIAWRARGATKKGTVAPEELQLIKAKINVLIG
# SSB-PriA inh: K. pneumoniae PriA-SSBct interaction inhibition; inhibition, % at 33 µM; AlphaScreen SSBct-PriA binding, biotinylated peptide; 430,000 compounds, 0.6% hits; in the data active = inhibition mostly above about 37%, no sharp cut-off; inactive = mostly below about 20%;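 also: plate controls were negative control peptide for no effect and reference peptide for full effect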
# ugtP null kill: compounds lethal to S. aureus RN4220 ugtP deletion mutant; OD600 growth, 16 h; growth inhibition, % (no concentration beside the values); 330,000 compounds, 0.54% hits; AID 1259309; in the data active = growth inhibition above about 68%;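 also: plate controls were untreated wells for no effect and antibiotic for full effect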
# RN4220 kill: kills Staphylococcus aureus RN4220; S. aureus RN4220 growth, OD600, 16 h; AID 1259311; 330,000 compounds, 0.33% hits; inhibition, % (test concentration not listed); in the data active = inhibition above about 85%;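 also: plate controls were untreated cells for no effect and reference antibiotic for full effect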
# * = called active by the depositor; / = no result shown; + = active, no number; ! = a repeat was not active.
SMILES,BJeLR viability,MazEF act,SSB-PriA inh,ugtP null kill,RN4220 kill
OCCNc1c2ccccc2nc2c(F)c(F)c(F)c(F)c12,28,-4,-30,8,6
COc1ccc(-c2nc(-c3cccc(C)c3)[nH]c(=O)c2C#N)cc1,-6,-7,-5,4,19
Cc1ccc2nc(N(CCCn3ccnc3)C(=O)C3COc4ccccc4O3)sc2c1 (stereo unspecified),/,/,35*,/,/
COC(=O)CN1C(=O)S/C(=C/c2ccc(N3CCCCC3)o2)C1=O,1,386*,-5,-11,0
NC(=O)C1Cc2ccccc2CN1C(=O)c1cccc(Oc2ccccc2)c1 (stereo unspecified),0,5,-5,-2,0
O=C1NC(=S)S/C1=C\c1cc2ccccc2nc1N1CCCCC1,9,-10,7,86*,84*
O=C(O)CCC(=NNc1ccc([N+](=O)[O-])cc1)C(=O)O,/,/,-8,2,1
Cn1nc(C(=O)Nc2nc(-c3ccccn3)cs2)c2ccccc2c1=O,/,14,43*,-5,10
CC(=O)C(=NNc1ccccc1[N+](=O)[O-])N1CCCc2ccccc21,/,/,56*,14,-2
Cc1cc(NC(=O)CSc2nc(-c3ccc(Cl)cc3)cs2)no1,-7,77*,-10,-6,-2
CN(C(=O)CS(=O)(=O)Cc1ccccc1Cl)c1ccccc1,2,4,-4,-2,8
CN(CC(=O)Nc1ccc(Cl)c(C(F)(F)F)c1)C(=O)CCN1C(=O)C2CCCCC2C1=O (stereo unspecified),2,6,-14,94*,67
NC(=NOC(=O)c1ccco1)c1ccccn1,/,/,-5,/,/
c1ccc2c3c([nH]c2c1)CCNC3,2,5,11,/,/
CCN(CCCNC(=O)CC(C(=O)N1CCc2ccccc21)n1ccnc1)c1cccc(C)c1 (stereo unspecified),-9,-1,47*,11,3
COc1ccc(Nc2cc(C)nc3c(C)ccc([N+](=O)[O-])c23)cc1,/,/,112*,/,/
Nc1nc(N)c2cc(Sc3ccc4ccccc4c3)ccc2n1,60*,30,9,99*,100*
COc1ccc2sc(N(CCCN3CCOCC3)C(=O)c3cccc([N+](=O)[O-])c3)nc2c1,/,/,47*,/,/
COc1cnc(-c2ccccn2)nc1Sc1ccc(Cl)cc1,-10,-14,-2,2,4
CCOc1ccc2[nH]cc(S(=O)(=O)c3ccc(F)cc3)c(=O)c2c1,3,6,-8,3,8
O=[N+]([O-])c1cc(Cl)c2cccnc2c1O,6,-9,67*,100*,99*
COc1ccc(C2NC(=S)NC3=C2N2CCC3CC2)cc1 (stereo unspecified),-8,9,-5,7,5
O=[N+]([O-])c1ccc(N2CCNCC2)c2ncccc12,3,/,53*,/,/
O=C(NCCO)c1c(-c2ccc3c(c2)OCO3)noc1-c1ccsc1,/,11,-3,/,/
CCCN1CCCc2cc(CCNS(=O)(=O)c3ccc(CC)cc3)ccc21,/,/,51*,/,/
SMILES,BJeLR viability,MazEF act,SSB-PriA inh,ugtP null kill,RN4220 kill
CC(=O)c1ccc(NC(=O)c2ccc([N+](=O)[O-])o2)cc1,-3,5,-27,66,26
Cc1ccccc1-n1c(O)cc(=O)[nH]c1=S,-3,-5,-10,3,2
Cc1ccc(Cl)cc1N1CCN(C(=O)c2ccc(CS(=O)Cc3ccc(Cl)cc3)o2)CC1 (stereo unspecified),4,-10,12,96*,-8
Cn1ccnc1SCC1CCN(C(=O)CSCc2ccccc2)CC1,/,/,16,/,/
COc1ccccc1OCC(=O)Nc1ccc2c(c1)OCCO2,-10,-16,-15,-1,0
CCCn1c(SCC(=O)Nc2nc3ccccc3s2)nc2c1c(=O)n(C)c(=O)n2C,-10,67*,-4,0,-2
O=C1CN(C(=O)c2ccc(Cl)c([N+](=O)[O-])c2)c2ccccc2N1,-2,7,3,4,1
CN1/C(=C/C(=S)NC(=O)C2(C)CC2(Cl)Cl)C(C)(C)c2ccccc21 (stereo unspecified),11,16,71*,4,1
CC1(C)CC2(CCO1)OC(=O)CC2C(=O)Nc1c(Cl)cccc1Cl (stereo unspecified),-5,8,-7,3,1
CCc1ccc(OCC(O)CNC(C)(C)C)cc1 (stereo unspecified),6,20,2,28,4
COc1ccc2nc(-c3ccccn3)[nH]c2c1,13,5,-6,0,2
CCS(=O)(=O)N1CCN(Cc2cnc3ccccn23)CC1,/,/,-2,/,/
O=C(CN1CC(=O)Oc2ccccc21)OCC(=O)c1ccccc1,-5,-4,92*,4,5
Cc1ccc(NC(=O)Cn2c(CCC(=O)O)ccc2-c2cccs2)cc1,9,-2,0,-4,4
COc1cc2c3nnc(-c4ccccc4)c-3cn(Cc3ccccc3F)c2cc1OC,/,734*,10,7,9
COc1ccc(-c2noc(CN3CCCC(NC(=O)Nc4cccc(C)c4)C3)n2)cc1F (stereo unspecified),/,/,8,/,/
CN(C)c1ccc(N=Nc2ccccc2C(=O)OCC(=O)N2CCCC2)cc1,-14,1,53*,-5,-1
Cc1cccc(C)c1NC(=O)C1CCCN1S(=O)(=O)c1ccc(-c2ccc(=O)[nH]n2)s1 (stereo unspecified),-6,-1,5,99*,98*
C[n+]1ccc(/C=C/c2ccccc2O)c2ccccc21,2,13,-9,4,5
CC1CN(S(=O)(=O)c2cccc(C(=O)NCCCn3ccnc3)c2)CC(C)O1 (stereo unspecified),-6,3,-9,3,5
Cc1ccc(C)c(NS(=O)(=O)c2ccc(-c3cnc(C4CC4)o3)cc2)c1,52*,9,13,-8,25
COc1ccc(CC(=O)Nc2nnc(-c3ccco3)o2)cc1C,/,/,-3,/,/
COc1ccc2nc(NC(=O)c3ccc([N+](=O)[O-])o3)sc2c1,-1,7,-2,100*,48
COc1ccc(OC)c(NC(=O)c2cnc(Nc3ccccc3OC)c3ccccc23)c1,9,-5,-35,12,7
CCn1nc(-c2cccs2)nc2c(=O)n(C)c(=O)nc1-2,/,-2,-10,100*,99*
SMILES,BJeLR viability,MazEF act,SSB-PriA inh,ugtP null kill,RN4220 kill
Cc1ccc(NC(=O)C(NC2CCCc3ccccc32)c2ccccc2)c([N+](=O)[O-])c1 (stereo unspecified),-11,0,46*,63,4
Nc1nonc1C(=O)NCCNCc1c(OCc2ccccc2F)ccc2ccccc12,8,59*,8,-27,1
Cc1cc(N(C)C)ccc1N=Nc1ccc(N)cc1,9,-10,93*,14,-3
CCCN1CCCc2cc(CCNS(=O)(=O)c3ccccc3Cl)ccc21,/,/,+!,/,/
CCOc1ccc(C=Nc2ccccc2-c2nc3ccccc3[nH]c2=O)cc1,/,/,-4,/,/
O=C(CN1CCN(S(=O)(=O)c2ccc(Br)cc2)CC1)c1ccc(O)c(O)c1,0,-30,-2,-10,0

# Assay outcomes: PubChem BioAssay, several laboratories
